Source: PubChem BioAssay (National Center for Advancing Translational Sciences (NCATS))
Hits are enriched below; roughly 12% of the tested compounds scored in any of these assays.
L3MBTL1 block: L3MBTL1 (human) inhibition; AlphaScreen L3MBTL1–H3K9me1 peptide binding; hit rate 0.66% among 230,000; AID 485360; Potency, µM (highest dose often 57.1 µM), most hits filed as inhibitors; also: nearly all actives have a fitted effect of over 60% in size
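AlphaScreen assay: L3MBTL1 (50 nM final) was preincubated 30 min at room temperature with biotinylated H3(1-15)K9me1 peptide (75 nM final), then 30 min with library compounds; streptavidin donor and nickel chelate acceptor beads (10 ug/mL final) added, 30 min dark.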
HP1b chromo inh: inhibitors of HP1-beta chromodomain binding to methylated histone tails. AID 540317. Potency, µM (series often up to 114 µM), usual class: inhibitors. AlphaScreen HP1-beta / biotin-H3K9me3 peptide binding. hit rate 0.56% among 390,000; also: nearly all actives have a fitted effect of over 70% in size
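HP1-beta protein (50 nM final) preincubated 30 min at room temperature with biotinylated H3(1-18)K9me3 peptide (50 nM) in PBS pH 7.4, 0.01% Tween-20, then compound added for 30 min. AlphaScreen streptavidin donor/nickel chelate acceptor beads (10 ug/mL final), 30 min dark, luminescence read.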
BAZ2B inh: inhibitors of human BAZ2B bromodomain; AlphaScreen BAZ2B-H3K14Ac peptide displacement; Potency, µM (highest dose often 114 µM), hits mostly inhibitors; hit rate 4.4% among 360,000; AID 504333; also: nearly all actives have a fitted effect of over 60% in size
Target sequence (Q9UIF8 whole entry, looked up): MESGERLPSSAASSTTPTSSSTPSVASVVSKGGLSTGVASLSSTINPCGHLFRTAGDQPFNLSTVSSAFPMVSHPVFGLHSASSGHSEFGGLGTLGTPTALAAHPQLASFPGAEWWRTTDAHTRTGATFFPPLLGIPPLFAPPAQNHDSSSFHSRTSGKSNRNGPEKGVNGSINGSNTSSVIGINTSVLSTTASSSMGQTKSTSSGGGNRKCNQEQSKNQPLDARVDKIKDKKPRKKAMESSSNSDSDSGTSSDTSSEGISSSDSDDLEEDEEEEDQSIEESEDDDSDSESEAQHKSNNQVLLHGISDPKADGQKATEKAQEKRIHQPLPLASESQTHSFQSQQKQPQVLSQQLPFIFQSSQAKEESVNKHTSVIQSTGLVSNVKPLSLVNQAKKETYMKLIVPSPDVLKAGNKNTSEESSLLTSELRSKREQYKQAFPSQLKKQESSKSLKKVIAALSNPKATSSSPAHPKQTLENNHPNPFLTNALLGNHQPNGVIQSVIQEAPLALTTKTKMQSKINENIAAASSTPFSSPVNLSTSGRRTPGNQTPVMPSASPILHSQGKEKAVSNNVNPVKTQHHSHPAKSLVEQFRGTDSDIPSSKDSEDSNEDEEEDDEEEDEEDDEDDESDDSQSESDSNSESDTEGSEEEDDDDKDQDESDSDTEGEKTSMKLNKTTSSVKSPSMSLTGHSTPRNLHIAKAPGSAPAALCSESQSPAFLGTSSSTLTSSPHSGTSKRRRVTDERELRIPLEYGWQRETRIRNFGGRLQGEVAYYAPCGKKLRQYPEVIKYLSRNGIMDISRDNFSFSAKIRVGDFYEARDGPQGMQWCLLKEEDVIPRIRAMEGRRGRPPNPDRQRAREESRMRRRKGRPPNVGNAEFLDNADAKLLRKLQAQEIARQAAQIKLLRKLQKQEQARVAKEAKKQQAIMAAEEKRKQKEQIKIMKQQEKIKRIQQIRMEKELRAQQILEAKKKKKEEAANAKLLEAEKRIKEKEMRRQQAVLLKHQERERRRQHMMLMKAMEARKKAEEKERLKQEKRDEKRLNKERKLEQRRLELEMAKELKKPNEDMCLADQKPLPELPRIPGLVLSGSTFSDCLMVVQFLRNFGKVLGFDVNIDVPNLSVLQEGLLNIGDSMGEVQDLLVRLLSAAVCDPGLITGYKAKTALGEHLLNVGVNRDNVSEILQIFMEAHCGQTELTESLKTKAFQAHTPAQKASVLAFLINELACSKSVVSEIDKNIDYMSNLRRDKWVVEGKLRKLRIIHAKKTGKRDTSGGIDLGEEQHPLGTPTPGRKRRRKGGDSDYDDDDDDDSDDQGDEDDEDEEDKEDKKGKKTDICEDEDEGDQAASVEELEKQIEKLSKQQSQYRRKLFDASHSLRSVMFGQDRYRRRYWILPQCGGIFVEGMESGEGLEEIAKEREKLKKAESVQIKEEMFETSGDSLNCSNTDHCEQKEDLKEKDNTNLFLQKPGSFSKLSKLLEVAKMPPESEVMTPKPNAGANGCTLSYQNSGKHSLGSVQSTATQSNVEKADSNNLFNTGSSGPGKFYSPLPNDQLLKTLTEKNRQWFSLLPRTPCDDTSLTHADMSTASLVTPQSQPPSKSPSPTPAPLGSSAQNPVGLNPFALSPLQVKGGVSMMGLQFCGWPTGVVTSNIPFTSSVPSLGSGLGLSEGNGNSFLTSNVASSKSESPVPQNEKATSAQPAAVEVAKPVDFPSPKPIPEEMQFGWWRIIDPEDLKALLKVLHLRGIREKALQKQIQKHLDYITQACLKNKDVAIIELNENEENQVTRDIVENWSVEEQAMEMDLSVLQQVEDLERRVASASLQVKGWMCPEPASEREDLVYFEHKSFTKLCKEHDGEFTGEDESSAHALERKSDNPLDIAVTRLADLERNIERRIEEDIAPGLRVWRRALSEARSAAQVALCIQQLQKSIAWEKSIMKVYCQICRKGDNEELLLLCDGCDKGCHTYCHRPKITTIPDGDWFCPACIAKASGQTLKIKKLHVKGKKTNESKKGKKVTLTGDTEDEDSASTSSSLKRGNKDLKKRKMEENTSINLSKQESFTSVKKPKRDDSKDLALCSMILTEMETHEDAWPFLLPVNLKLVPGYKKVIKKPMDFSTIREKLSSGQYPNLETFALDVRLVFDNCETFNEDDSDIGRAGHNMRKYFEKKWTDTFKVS
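BAZ2B 50 nM plus b-H3(5-23)K14Ac 50 nM, PBS pH 7.4/0.01% Tween-20, 30 min RT; compound added (max 110 uM), 30 min RT; streptavidin donor/Ni-chelate acceptor beads 10 ug/mL final, 20 min dark; AlphaScreen read.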
G9a inh: blocks human histone lysine methyltransferase G9a. Q96KQ7. Potency, µM (series often up to 102 µM), actives largely listed as inhibitors. G9a H3K9 monomethylation, AlphaScreen, 2 h. hit rate 8.8% among 350,000. AID 504332; also: nearly all actives have a fitted effect of over 75% in size
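Signal arises when biotinylated H3K9 peptide, once monomethylated, bridges streptavidin donor and antibody-captured acceptor beads. Enzyme at 20 nM was preincubated 15 min with test compounds; peptide 500 nM and SAM 20 uM then reacted for 2 h.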
JMJD2A Tudor inh: JMJD2A Tudor domain (human) inhibition | O75164 | AlphaScreen JMJD2A-Tudor / H3K4me3 peptide binding | Potency, µM (titrated, usually from 114 µM), hits mostly inhibitors | hit rate 4.4% among 390,000 | AID 504339; also: nearly all actives have a fitted effect of over 50% in size
Sfp PPTase inh: inhibitors of Bacillus subtilis Sfp phosphopantetheinyl transferase; Biochemical Sfp PPTase activity, qHTS; Potency, µM, usual class: inhibitors; hit rate 3.5% among 310,000; AID 1490;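 also: the enzyme is Sfp with the accession as filed and its product quenches rhodamine fluorescence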
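Compounds were incubated with enzyme (final 15 nM) for 15 min at room temperature before substrate addition started the reaction. Fluorescence at 525 nm excitation, 598 nm emission was recorded immediately and after 30 minutes.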
Numbers stand for hits; . = inactive; ? = inconclusive; / = no result shown; ! = a repeat was not active; [ ] = another dose, or the depositor's remark. Calls follow the shape of the dose curve; as a rule, active = well fitted curve in the direction sought with a large enough effect; inconclusive = small, poorly fitted or top-dose-only effect, or another doubt; inactive = no such curve, though single readings can be large; an effect the other way counts as inactive or inconclusive.

SMILES	L3MBTL1 block	HP1b chromo inh	BAZ2B inh	G9a inh	JMJD2A Tudor inh	Sfp PPTase inh
O=c1cc(O)n(-c2ccccc2F)c(=S)[nH]1	.	.	.	50µM	.	50µM
CCCCOc1ccc(C(=O)Nc2ccc3c(c2)CCCN3C(=O)c2cccs2)cc1	/	.	.	.	.	/
CCN(CC)C(=O)C1CCCN(Cc2ccc(OC)c(C)c2)C1 (stereo not given)	.	?	?	.[12.7 µM]	0.891µM	.
COc1ccc(-c2csc(NC(=O)Cc3ccccc3F)n2)cc1OC	/	.	40µM	?	?	.
CC(C)N=C1NN=C(c2ccc(Cl)c(Cl)c2)CS1	/	.	?	45µM	?	.
CC(C)c1ccc(C2(C)NC(=O)N(C(C)C(=O)Nc3ccc(N4CCOCC4)cc3)C2=O)cc1 (stereo not given)	.	.	.	56.2µM	.	/
COc1cc(C2CC(=O)Oc3c2c(=O)n(C)c2ccccc32)ccc1O (stereo not given)	?	.	.	.	.	.
COc1ccc(N2C(=O)CC(N3CCN(c4ccc(S(C)(=O)=O)cc4)CC3)C2=O)cc1 (stereo not given)	/	.	.	32µM	.	.
COc1ccc(-c2nc3ccccc3c(=O)n2Cc2ccccc2)cc1COc1ccc(NC(C)=O)cc1	/	/	/	/	.	/
CC(=O)Nc1nc(C(=O)O)cs1	?	?	31.6µM	22.4µM	3.98µM	?
Nc1nc(-c2ccc3ccccc3c2)cs1	.	.	?	50.1µM	.	.
COc1ccc(C(C2C(=O)CC(C)(C)CC2=O)C2C(=O)CC(C)(C)CC2=O)cc1CO	/	.	.	?	.	56µM
O=S(=O)(Nc1cc(C(F)(F)F)ccc1N1CCOCC1)c1ccc2ccccc2c1	.	.	.	50.1µM	.	.
Cc1ccc(-c2nnn(CC(=O)NCC3CC3)n2)o1	.	.	.	.	.	.
COc1ccc(C2CC(=O)N3C(=C2C#N)SCC3(O)c2ccccc2)cc1 (stereo not given)	.	.	.	.	?	50µM
CCOc1ccc(N(CC)S(=O)(=O)N2CCCC(C(=O)Nc3cc(Cl)ccc3C)C2)cc1 (stereo not given)	/	.	.	.	.	/
CC(=O)N(CCP(=O)(c1ccccc1)c1ccccc1)Cc1ccco1	.	.	.	.	.	.
Cc1ccc(C(=O)C2=C(O)C(=O)N(c3ncccn3)C2c2ccccc2F)o1 (stereo not given)	/	.	.	?	.	?
CC(Sc1nnc(-c2ccco2)o1)C(=O)NCCC1=CCCCC1 (stereo not given)	.	.	.	50.1µM	.	.
Cc1ccc(NC(=O)C(Cc2ccccc2)NS(=O)(=O)c2ccc3c(c2)CCC(=O)N3)cc1 (stereo not given)	/	.	.	.	.	/
CCNC(=O)c1ccc(C2SCC(=O)N2Cc2ccco2)cc1 (stereo not given)	.	.	.	.[0.501 µM]	.	.
O=C(c1ccc(N2CCCCC2)c([N+](=O)[O-])c1)N(Cc1ccccc1)c1ccccn1	.	?	32µM	?	45µM	.
O=S(=O)(Cc1ccccc1)N1CCN(Cc2ccc(Br)cc2)CC1	/	?	.	.	3.5µM	.
COc1ccc(S(=O)(=O)N2CCN(Cc3ccccc3[N+](=O)[O-])CC2)cc1	/	?	/	/	3.2µM	/
Cc1cccc(NC(=O)c2ccccc2NC(=O)C2CCCCC2)c1C	.	.	50µM	.[0.501 µM]	.	28µM
SMILES	L3MBTL1 block	HP1b chromo inh	BAZ2B inh	G9a inh	JMJD2A Tudor inh	Sfp PPTase inh
CCn1c(CNC(=O)C23CC4CC(CC(C4)C2)C3)nnc1SCC(=O)Nc1ccc(C)cc1	/	.	.	.	.	/
COc1ccc2[nH]c3c(c2c1)CCN1C(=O)N([C@@H](C)C(=O)NCc2ccccc2)C(=O)[C@]31C	.	.	.	/	.	.
Cc1ccc(C)c(N2CCN(S(=O)(=O)c3c(C(=O)N4CCC(C)CC4)c(C)n(C)c3C)CC2)c1	/	.	50.1µM	.[12.7 µM]	?	/
CSc1ncc(Cl)c(C(=O)N(Cc2ccc(N(C)C)cc2)Cc2ccco2)n1	/	?	18µM	13µM	22µM	/
O=C(Cc1cccs1)OCC(=O)c1ccco1	?	?	?	50µM	79µM	.
COc1ccc(OC)c(CNS(=O)(=O)c2ccc3c(c2)CCCN3C(C)=O)c1	/	.	.	.	.	/
COc1ccc2c(c1)NC(c1cccnc1)=NC(c1ccc(F)cc1)=N2	/	.	.	.	.	/
CCCCc1ccc(NC(=O)CSC2=C(C#N)C(c3ccco3)C3=C(CCCC3=O)N2)cc1 (stereo not given)	.	.	?	.[12.7 µM]	.	7.94µM
O=C(Nc1nc2ccc(S(=O)(=O)N3CCCC3)cc2s1)c1ccc(F)cc1	/	.	.	.	.	/
Clc1ccc(-c2nnc(-c3ccccc3Cl)o2)cc1	.	.	.	.	.	71µM
CCc1ccc(NC(=O)Cn2c(=O)n(CCCCC(=O)NCCc3ccc(Cl)cc3)c(=O)c3ccccc32)cc1	/	.	.	.	.	/
COc1cc(/C=N/N2C(=O)CSC2=S)ccc1O	/	?	?	.[12.7 µM]	.	.
Cc1cc(N2CCC(C)CC2)nc2cccc(O)c12	/	.	.	50µM	?	.
COc1cccc(Cn2c(=O)cc(C)c3c(C)nn(-c4ccc(C)cc4)c32)c1	/	.	.	.	.	/
CCOc1ccc(-c2nnc(SCC(=O)Oc3ccccc3)o2)cc1	/	.	?	.	.	/
COc1ccccc1NC(=S)NNC(=S)Nc1ccc(OC(F)F)cc1	.	?	.	1µM	79µM	.
Cn1nc(C(F)(F)F)c(C#N)c1N1CCN(c2ccccn2)CC1	.	.	.	.	50µM	.
CCOc1cccc2sc(N(CCCN(C)C)C(=O)c3ccc(S(=O)(=O)N(CC)Cc4ccccc4)cc3)nc12	/	.	?	40µM	32µM	50µM
CC(NS(=O)(=O)c1ccccc1)C(=O)NC1CCCC1 (stereo not given)	/	.	.	.	.	.
CC1CCC2(C1)N=C(Nc1nc3ccccc3o1)NC1=C2C(=O)CCC1 (stereo not given)	/	/	/	/	56µM	/
Cc1nc(Cc2nnc(SCC(=O)N3CCN(c4ccccc4)CC3)o2)cs1	.	.	.	45µM	.	/
CC1(C)CC(=O)C(C(c2ccco2)C2C(=O)CC(C)(C)CC2=O)C(=O)C1	.	.	.	?	?	50µM
CN(C)CCCNCCCNC(=O)c1ccncc1	?	.	.	?	.	.
CCN(CC)S(=O)(=O)c1ccc(C)c(NC(=O)CNc2cccc(S(=O)(=O)N3CCCC3)c2)c1	.	.	.	.	.	/
O=C(O)CCCC(=O)NNc1ncnc2ccccc12	.	.	.	.	3.16µM	.
CC(C)N1C(=O)C2C(c3ccccc3O)NC(C)(C(=O)O)C2C1=O (stereo not given)	/	.	?	.	.	20µM
Cc1ccc(N2CCN(S(=O)(=O)c3ccc(F)c(C(=O)Nc4ccc(Cl)cc4Cl)c3)CC2C)cc1 (stereo not given)	/	.	.	.	.	/
COc1ccc(OC)c(NC(=O)C2CCN(S(=O)(=O)c3c(C)noc3/C=C/c3ccc(C)cc3)CC2)c1	/	.	.	.	.	/
O=C(CSc1nc2ccccc2c(=O)n1Cc1ccc(Cl)cc1)NCc1cccs1	.	.	.	.	.	.
